Source: PubChem BioAssay
Most compounds without a hit are left out; they make up all but 22% or so of the library.
Pf growth 96h = inhibits malaria parasite growth, 96 h. P. falciparum luciferase reporter growth, 96 h. Potency, µM (titrated, usually from 28.7 µM), without a hit: top-dose activity change, negative = inhibition, most hits filed as inhibitors. actives 6.9% (n = 320,000); also: potency is read from the fitted curve at half-maximal effect; % is scaled to controls: 0 for no effect and ±100 for the full control effect
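Erythrocytes infected with luciferase-expressing P. falciparum were dispensed at 2% hematocrit and 0.05% parasitemia (final), then incubated with compounds 96 hours at 37 C in 5% CO2. Luminescence after detection reagent addition reported growth.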
Pf growth 48h = inhibits P. falciparum growth in the first generation, 48 h | P. falciparum luciferase growth in erythrocytes, 48 h | Potency, µM (highest dose often 28.7 µM), for the others: at the top dose activity change, negative = inhibition, most hits filed as inhibitors | actives 5.9% (n = 310,000) | AID 504832; also: potency is read from the fitted curve at half-maximal effect; % is scaled to controls: 0 for no effect and ±100 for the full control effect
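Cell-based growth assay: transgenic P. falciparum expressing firefly luciferase, cultured in red cells within RPMI 1640 containing 0.5% w/v Albumax, 24 mM bicarbonate and gentamycin. A drop in luciferase activity indicates inhibition.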
Shiga toxin inh = Shiga toxin inhibition; Vero cells, Shiga toxin protein synthesis inhibition reporter; inhibition, % at 38.7 µM; actives 9.2% (n = 290,000); in the data active = inhibition mostly above about 28%, no sharp cut-off; inactive = mostly below about 43%; also: 0% is about no effect
LmPK inhibitor = blocks Leishmania mexicana pyruvate kinase activity; AID 1721; purified LmPK, Kinase-Glo ATP luminescence, 1 h; Potency, µM (top dose mostly 57.5 µM), without a hit: top-dose activity change, negative = inhibition, most hits filed as inhibitors; Q27686; actives 0.37% (n = 290,000); also: potency is read from the fitted curve at half-maximal effect; % is scaled to controls: 0 for no effect and ±100 for the full control effect
Target sequence (Q27686 whole entry, looked up): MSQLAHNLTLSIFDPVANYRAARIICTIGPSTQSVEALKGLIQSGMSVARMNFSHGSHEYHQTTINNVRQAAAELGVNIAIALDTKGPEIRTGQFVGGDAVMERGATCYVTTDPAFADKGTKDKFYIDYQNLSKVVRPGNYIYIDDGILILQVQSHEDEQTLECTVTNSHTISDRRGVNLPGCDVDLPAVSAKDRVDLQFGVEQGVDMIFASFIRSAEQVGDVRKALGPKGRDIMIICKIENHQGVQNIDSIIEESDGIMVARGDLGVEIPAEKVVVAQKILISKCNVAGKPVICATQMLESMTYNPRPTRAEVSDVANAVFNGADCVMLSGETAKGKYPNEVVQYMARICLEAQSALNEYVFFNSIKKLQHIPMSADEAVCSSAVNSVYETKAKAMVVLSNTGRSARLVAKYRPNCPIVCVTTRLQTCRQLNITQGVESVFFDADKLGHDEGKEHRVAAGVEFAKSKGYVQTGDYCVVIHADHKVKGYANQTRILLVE
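0.1 nM LmPK, 0.5 mM PEP, 0.1 mM ADP; 50 mM imidazole pH 7.2, 7 mM MgCl2, 50 mM KCl; 1 h RT. Kinase-Glo luminescence readout, normalized to no-enzyme (full inhibition) and uninhibited wells.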
Cycloheximide cs = counter-screen hit for Shiga toxin inhibitors, cycloheximide | actives 12% (n = 300,000) | cell reporter, cycloheximide protein synthesis inhibition counterscreen | max response, %; in the data active = max response mostly above about 13%, no sharp cut-off; inactive = mostly below about 14%; also: read at 38.3 µM for the half of the compounds with a filed dose; 0% is about no effect
* hit, by the source's call; i = inactive; ? = inconclusive; . = no result shown; [ ] = another dose, or the depositor's remark. Unless noted, calls follow the shape of the dose curve; as a rule, active = well fitted inhibition curve with a large enough effect; inconclusive = small, poorly fitted or top-dose-only effect, or another doubt; inactive = no such curve, though single readings can be large or run the other way.

SMILES	Pf growth 96h	Pf growth 48h	Shiga toxin inh	LmPK inhibitor	Cycloheximide cs
Cc1csc(NC(=O)CSc2nc(C(C)C)nc3ccccc23)n1	-2%	-22%	5	2%	2
Cc1cc(Cl)ccc1OCC(=O)NNC(=O)c1cnccn1	8.3µM*	?	9	0%[11.5 µM]	17
CC1CCc2sc3ncnc(N4CCN(C)CC4)c3c2C1 (centres undefined)	-22%	?	-3	0%	-3
O=C(/C=C/c1ccc([N+](=O)[O-])s1)N1CCCC1	10µM*	13µM*	10	0%	-2
O=C(NCCCc1ccc(F)cc1)C1CCC(=O)N(CCCN2CCCC2=O)C1 (centres undefined)	64%	25%	-2	-5%	-4
CCOc1ccc2c(c1)ncn2Cc1ccccc1	0%	49%	108*	-2%[11.5 µM]	24*
CCCc1noc2c1/C(=N\O)CC(c1ccccc1)C2 (centres undefined)	?	9.3µM*	12	4%	-2
COc1ccc(C(=O)NC2CC2)cc1OC1CCN(Cc2ccc(NC(C)=O)cc2)CC1	79%	-2%	-3	-14%	-2
CN(Cc1ccccc1)C(=O)c1nc2ccccn2c1CN1CCC(N2CCOCC2)CC1	10%	-6%	9	6%	-3
Cn1c(=O)[nH]c(=O)c2c1nc(NCCCn1ccnc1)n2Cc1ccccc1	1%	-3%	-2	-6%	-2
CNC(=S)N1CCN(c2nc3ccccc3s2)CC1	43%	107%	69*	9%	46*
CCC1(CC)C(=O)N(C)C(=O)NC1=Nc1ccc(OC)cc1	.	-4%	-16	11%	6
CCC(/C=C1\Sc2ccc(OC)cc2N1CC)=C\c1sc2ccc(OC)cc2[n+]1CCCS(=O)(=O)[O-]	?	?	-5	-18%	-10
Cc1ccc(Nc2nc3ccccc3s2)c(C)c1	186%	265%	94*	-8%	47*
CC(NC(=O)c1cccs1)C(c1cccs1)N1CCOCC1 (centres undefined)	2.6µM*	-20%	4	0%	5
O=C(/C=C/c1ccc2ccccc2c1)c1ccoc1	58%	70%	53*	2%	34*
Nc1c(C(=O)NCCN2CCOCC2)c2nc3ccccc3nc2n1-c1ccccc1	.	9.3µM*	-6	1%	-1
Cc1ccc(N=Cc2cc(Br)cc(Cl)c2O)cc1	-3%	15%	-3	-3%	-1
CCOC(=O)c1c(C)[nH]c(C=C2C(=O)CCCC2=O)c1O	?	2%	-14	1%	-4
O=C(COc1ccccc1)NNC(=O)c1ccc(Cl)cc1	?	-21%	.	.	.
COC(=O)c1ccc(CNC(=O)c2ccc(S(=O)(=O)N3CCCC(C)C3)cc2)cc1 (centres undefined)	?	13µM*	.	.	.
Cc1ccc(N=Nc2ccc3ccccc3c2O)cc1	122%	94%	.	-18%	44*
CC(=O)N1N=C(c2ccccc2)CC1c1ccccc1[N+](=O)[O-] (centres undefined)	-9%	?	-6	1%	14
CCOc1c(C(=O)CC)cc2c(C)cc(=O)oc2c1C	?	12µM*	7	0%	-3
Cc1noc(C)c1-c1ccc2ncnc(NCc3cccc(-c4ccccc4)c3)c2c1	3.7µM*	?	4	.	10
SMILES	Pf growth 96h	Pf growth 48h	Shiga toxin inh	LmPK inhibitor	Cycloheximide cs
CCn1ncc(/C=N\NC(=O)c2csc3ccccc23)c1C	0%	9%	53*	-2%	12
O=C(N/N=C/c1c(O)n(C2CC2)c(=S)[nH]c1=O)c1ccccc1O	?	-13%	26	3%	25*
O=C(Nc1ccccc1)c1cccc(C(F)(F)F)c1	3%	42%	33*	-4%	11*
COc1ccc(C(=O)Nc2ccc(NC(=O)c3cccs3)cn2)cc1	-13%	38%	43	-8%	20*
COc1ccc(-n2nc(C(=O)NCC(=O)N3CCN(c4ccccc4)CC3)c3ccccc3c2=O)c(OC)c1	-16%	-29%	37	-3%	16
Cc1ccc(CN2C(=O)C3CCCN3c3ccc(S(=O)(=O)N4CCOCC4)cc32)cc1 (centres undefined)	1.7µM*	4.7µM*	-8	4%	15
Cc1sc2ncnc(N3CCN(Cc4ccccc4)CC3)c2c1-c1ccccc1	10µM*	12µM*	0	-4%	-8
O=C1C2C(c3ccccc3)C=CC(c3ccccc3)C2C(=O)N1c1ccccn1 (centres undefined)	1.3µM*	33%	-7	1%	2
O=C(Nc1ccc(-n2cccn2)cc1)C1CCCCN1Cc1cccc2c1OCO2 (centres undefined)	-1%	?	-6	3%	9
CCc1ccc(NC(=O)CSc2nnc(COc3ccc4c(c3)CCCC4)o2)cc1	?	.	-15	5%	-3
COc1ccc2c(c1)OC(=O)CC2c1ccccc1C (centres undefined)	.	.	i	.	1
CCOCCn1c(=O)c2c(nc3n2CC(C)CN3Cc2ccccc2)n(C)c1=O (centres undefined)	?	?	-5	8%	-2
O=C(CSc1nnnn1-c1ccc2c(c1)OCCO2)N1CCc2ccccc21	.	5%	-10	-2%	-7
